From the supplement of paper PMC12350171
Where a name gives a salt, the structure may show the parent alone.

Each compound was assayed on Haemophilus parainfluenzae (assay: growth AUC normalised to DMSO control (fraction of control); higher = less growth inhibition, active = hit call of the paper). Settings: 20 µM;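 active = AUC significantly below DMSO controls by Student t-fit with adjusted P under 0.01; inactive = not significantly reduced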.
How it was run: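 Three biological replicates were carried out, with OD578 read hourly for 24 h. Before inoculation at a starting OD578 of 0.01, pathogens were passaged anaerobically twice; plates were pre-reduced mGAM containing 20 μM compound and 1% DMSO, sealed with breathable membranes, and the Haemophilus parainfluenzae medium carried added hemin and NAD. Area under each growth curve was calculated by the trapezoidal rule up to the exponential-to-stationary transition and normalised to DMSO controls on the same plate.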

SMILES	growth AUC normalised to DMSO control
Cc1cccc(CN2CCN(C(c3ccccc3)c3ccc(Cl)cc3)CC2)c1 (centres undefined) [Meclozine dihydrochloride]	0.948 (inactive)
CN1CCCC(CC2c3ccccc3Sc3ccccc32)C1 (centres undefined) [Metixene hydrochloride]	0.999 (inactive)
CC1(C)O[C@@H]2C[C@H]3[C@@H]4C[C@H](F)C5=CC(=O)C=C[C@]5(C)[C@@]4(F)[C@@H](O)C[C@]3(C)[C@]2(C(=O)CO)O1 [Fluocinolone acetonide]	0.995 (inactive)
Cc1ccc(-c2cc(C(F)(F)F)nn2-c2ccc(S(N)(=O)=O)cc2)cc1 [Celecoxib]	0.85 (inactive)
COc1ccccc1OCC(O)CO (centres undefined) [Guaifenesin]	1.04 (inactive)
c1ccc(CN(CC2=NCCN2)c2ccccc2)cc1 [Antazoline hydrochloride]	1.01 (inactive)
CN(C)CCOC(c1ccccc1)c1ccccc1 [Diphenhydramine hydrochloride]	0.992 (inactive)
CCCCC(C)(O)C/C=C/[C@H]1[C@H](O)CC(=O)[C@@H]1CCCCCCC(=O)OC (mixture of isomers) [Misoprostol]	1.02 (inactive)
COc1ccc2[nH]c([S+]([O-])Cc3ncc(C)c(OC)c3C)nc2n1 (centres undefined) [Tenatoprazole]	0.978 (inactive)
CC(C)Cn1cnc2c(N)nc3ccccc3c21 [Imiquimod]	1.08 (inactive)
CC(CN(C)C)CN1c2ccccc2CCc2ccccc21 (centres undefined) [Trimipramine maleate salt]	1.07 (inactive)
COc1cc(C(=O)NS(=O)(=O)c2ccccc2C)ccc1Cc1cn(C)c2ccc(NC(=O)OC3CCCC3)cc12 [Zafirlukast]	0.825 (inactive)
CNCCCC12CCC(c3ccccc31)c1ccccc12 [Maprotiline hydrochloride]	0.979 (inactive)
CC(=O)O[C@]1(C(C)=O)CC[C@H]2[C@@H]3C=C(Cl)C4=CC(=O)CC[C@]4(C)[C@H]3CC[C@@]21C [Chlormadinone acetate]	1.01 (inactive)
Clc1ccc(CO/N=C(\Cn2ccnc2)c2ccc(Cl)cc2Cl)c(Cl)c1 [Oxiconazole nitrate]	1.01 (inactive)
C[C@]12C=CC(=O)C=C1CC[C@@H]1[C@@H]2C(=O)C[C@@]2(C)[C@H]1CC[C@]2(O)C(=O)CO [Prednisone]	1.01 (inactive)
CC(c1cc2ccccc2s1)N(O)C(N)=O (centres undefined) [Zileuton]	0.909 (inactive)
CCn1cc(C(=O)O)c(=O)c2cnc(N3CCCC3)nc21 [Piromidic acid]	1.03 (inactive)
CCN(CC)CCOC(=O)C1(C2CCCCC2)CCCCC1 [Dicyclomine hydrochloride]	0.87 (inactive)
Cc1ccccc1C(OCCN(C)C)c1ccccc1 (centres undefined) [Orphenadrine hydrochloride]	0.954 (inactive)

SMILES	growth AUC normalised to DMSO control
COc1cc2nc(N3CCN(C(=O)c4ccco4)CC3)nc(N)c2cc1OC [Prazosin hydrochloride]	0.981 (inactive)
CC(C)(O)c1ccccc1CC[C@@H](SCC1(CC(=O)O)CC1)c1cccc(/C=C/c2ccc3ccc(Cl)cc3n2)c1 [Montelukast]	0.964 (inactive)
CCSc1ccc2c(c1)N(CCCN1CCN(C)CC1)c1ccccc1S2 [Thiethylperazine maleate]	1.02 (inactive)
CCN(CC)Cc1cc(Nc2ccnc3cc(Cl)ccc23)ccc1O [Amodiaquine dihydrochloride dihydrate]	0.992 (inactive)
Cc1nnc(NS(=O)(=O)c2ccc(N)cc2)s1 [Sulfamethizole]	0.903 (inactive)
CN(C)CCC(c1ccc(Br)cc1)c1ccccn1 (centres undefined) [Brompheniramine maleate]	1.04 (inactive)
COc1cc(NS(=O)(=O)c2ccc(N)cc2)nc(OC)n1 [Sulfadimethoxine]	0.98 (inactive)
CC(C)c1c(C(=O)Nc2ccccc2)c(-c2ccccc2)c(-c2ccc(F)cc2)n1CC[C@@H](O)C[C@@H](O)CC(=O)O [Atorvastatin]	0.996 (inactive)
CC(C(=O)O)c1cccc(Oc2ccccc2)c1 (centres undefined) [Fenoprofen calcium salt dihydrate]	0.945 (inactive)
Clc1ccc(C(Cn2ccnc2)OCc2c(Cl)cccc2Cl)c(Cl)c1 (centres undefined) [Isoconazole]	0.972 (inactive)
O=C(O[C@@H]1C[C@@H]2C[C@H]3C[C@H](C1)N2CC3=O)c1c[nH]c2ccccc12 [Dolasetron mesilate]	1.06 (inactive)
Oc1c(Cl)cc(Cl)c(Cl)c1Cc1c(O)c(Cl)cc(Cl)c1Cl [Hexachlorophene]	0.0305 (active)
CCCCNC(=O)NS(=O)(=O)c1ccc(C)cc1 [Tolbutamide]	0.99 (inactive)
CN(C)CCC=C1c2ccccc2CCc2ccccc21 [Amitryptiline hydrochloride]	0.958 (inactive)
O=C(NCCO[N+](=O)[O-])c1cccnc1 [Nicorandil]	0.987 (inactive)
CN1CCCC(n2nc(Cc3ccc(Cl)cc3)c3ccccc3c2=O)CC1 (centres undefined) [Azelastine hydrochloride]	0.994 (inactive)
CC(=O)Oc1ccc(C(c2ccc(OC(C)=O)cc2)c2ccccn2)cc1 [Bisacodyl]	1.03 (inactive)
NCc1ccc(S(N)(=O)=O)cc1 [Mafenide hydrochloride]	1 (inactive)
CO[C@@]1(NC(=O)CSCC#N)C(=O)N2C(C(=O)O)=C(CSc3nnnn3C)CS[C@@H]21 [Cefmetazole sodium salt]	0.0246 (active)
